# Assay results as given in PubChem BioAssay (NCATS).
# Results filed as inconclusive are left out. A call without a number means that no potency is given here. The source made the active and inactive calls. The call rests on the fitted dose curve; in most records, active means well fitted cell-killing curve with a large enough effect; inconclusive means small, poorly fitted or top-dose-only effect, or effect the other way; inactive means no such curve, though single readings can be large or run the other way.
# Experiment: qHTS of pediatric cancer cell lines to identify multiple opportunities for drug repurposing: Confirmatory screen for NB1643 cells (AID 1347109); further: nearly all actives have a fitted effect of over 45% in size
# Conditions: NB1643 neuroblastoma cell viability; series mostly up to 45.9 µM
# Outline: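 Cells (500-1,000/well) rested 5 h, then received compounds for 48 h; metabolically active cells were measured by CellTiter-Glo luminescence. Final concentrations spanned up to 46 µM (MIPE, 11-point) or 0.59 nM-46 µM (NPC, 8-point) in primary screens, 11-point in follow-ups.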
# Potency means the concentration at half of the fitted maximal effect.
row,SMILES,Potency
1,NC(=O)CC[C@@H]1NC(=O)[C@H](Cc2ccccc2)NC(=O)[C@H](Cc2ccc(O)cc2)NC(=O)CCSSC[C@@H](C(=O)N2CCC[C@H]2C(=O)N[C@@H](CCCN=C(N)N)C(=O)NCC(N)=O)NC(=O)[C@H](CC(N)=O)NC1=O,inactive
2,C[C@H]1C[C@H]2[C@@H]3CCC4=CC(=O)C=C[C@]4(C)[C@@]3(Cl)[C@@H](O)C[C@]2(C)[C@@]1(O)C(=O)CO,inactive
3,CCCCC(CC)CN=C(N)NC(N)=NCCCCCCN=C(N)NC(N)=NCC(CC)CCCC (stereo not given),5.22 µM (active)
4,C[C@]12C=CC(=O)C=C1[C@@H](F)C[C@@H]1[C@@H]2[C@@H](O)C[C@@]2(C)[C@H]1CC[C@]2(O)C(=O)CO,inactive
5,CC(C)(C(=O)c1cccnc1)c1cccnc1,inactive
